Measured values reported in ChEMBL document CHEMBL3433997, “St. Jude Leishmania screening dataset” (2016).

Columns and labels:
Type in all cases: functional
[1] = molecular target: Solute carrier family 2, facilitated glucose transporter member 1 (Homo sapiens) (UniProt P11166); test: ST_JUDE_LEISH: Cytotoxicity at 2uM final concentration against transgenic Leishmania Mexicana promastigotes LmGLUT1 that are glucose transport deficient and complemented with the human glucose transporter GLUT1. Activity is measured by DNA content using SYBR green in vitro
Solute carrier family 2, facilitated glucose transporter member 1 (Homo sapiens), sequence (P11166 whole entry): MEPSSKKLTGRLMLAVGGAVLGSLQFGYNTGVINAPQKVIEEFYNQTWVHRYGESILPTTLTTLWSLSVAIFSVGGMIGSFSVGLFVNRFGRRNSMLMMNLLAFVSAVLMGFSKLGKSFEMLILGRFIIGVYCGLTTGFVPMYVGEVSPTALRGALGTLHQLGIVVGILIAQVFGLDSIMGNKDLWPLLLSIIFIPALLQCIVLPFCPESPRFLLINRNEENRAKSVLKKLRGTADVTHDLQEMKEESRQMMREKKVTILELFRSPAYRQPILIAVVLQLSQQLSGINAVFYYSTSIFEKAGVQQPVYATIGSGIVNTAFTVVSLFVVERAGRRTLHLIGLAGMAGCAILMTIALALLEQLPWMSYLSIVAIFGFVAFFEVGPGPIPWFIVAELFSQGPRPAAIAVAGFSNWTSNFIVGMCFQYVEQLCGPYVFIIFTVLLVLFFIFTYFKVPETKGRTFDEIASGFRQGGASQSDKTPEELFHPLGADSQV

[2] = molecular target: Hexose transporter 1 (Plasmodium falciparum) (UniProt O97467); test: ST_JUDE_LEISH: Cytotoxicity at 2uM final concentration against transgenic Leishmania Mexicana promastigotes LmPfHT that are glucose transport deficient and complemented with the Plasmodium falciparum hexose transporter. Activity is measured by DNA content using SYBR green in vitro
[3] = molecular target: Glucose transporter (Leishmania mexicana) (UniProt O61059); test: ST_JUDE_LEISH: Cytotoxicity at 2uM final concentration against transgenic Leishmania Mexicana promastigotes LmGT2 that are glucose transport deficient and complemented with the L. Mexicana glucose transporter 2. Activity is measured by DNA content using SYBR green in vitro

SMILES | inhibition [1] [%] | inhibition [2] [%] | inhibition [3] [%]
CCN(CC)CCCNc1c2ccccc2nc2ccccc12 | 23.4 | 22.3 | 16.5
COc1ccc(Cl)cc1NC(=O)C(C)N1CCN(S(=O)(=O)c2ccccc2F)CC1 (centres undefined) | 4.36 | 3.53 | 3.44
Cc1cc(N[C@@H](CC(C)C)C(=O)NCc2cccc(F)c2)nc(NCCc2ccccc2)n1 | 3.97 | 4.78 | 2.16
Cc1ccc(CNC(=O)c2ccc(CN3CCCN(Cc4ccsc4)CC3)cc2)cc1 | 1.42 | 0.79 | 2.87
O=C(/C=C/c1ccc(Cl)c(Cl)c1)NCCCCCN1CCC(NC(=O)Nc2ccc(C(F)(F)F)cc2)CC1 | 8.19 | 8.67 | 8.81
FC(F)(F)c1cc(CNCCCNc2nc3ccncc3[nH]2)ccc1Cl | 1.9 | 1.51 | 0.35
CCN(CC)CCN(Cc1ccc(-c2ccc(C(F)(F)F)cc2)cc1)C(=O)Cn1cc(CCCCc2cccc(F)c2F)c(=O)c2ccccc21 | 7.95 | 6.93 | 10.4
CC(C)CNCc1ccc(OCc2cccc(COc3ccc(CNCC(C)C)cc3I)c2)c(I)c1 | 2.2 | 1.42 | 2.23
COc1cc2nc(N3CCC(CNC(=O)c4cccc5cccnc45)CC3)nc(N)c2cc1OC | 5.61 | 4.14 | 3.91
Oc1ccc(Cl)cc1Nc1nc(C(F)(F)F)nc2ccccc12 | 1.75 | 1.98 | 2.23
CCN(CC)C(=O)c1cnc(-c2ccccc2)nc1Oc1cccc(Cl)c1 | -0.46 | 2.57 | 3
COc1ccc(-c2cccc(NC(=O)c3ccc(Cl)cc3)c2)cc1CN(C)CCN(C)C | 3.16 | 2.66 | 6.97
CCC(C)(C)C1CCc2nc(N)nc(N)c2C1 (centres undefined) | 67 | 71.9 | 56.1
N#Cc1ccc(C(=O)NC2CCN(CCCCCNC(=O)/C=C/c3ccc(Cl)c(Cl)c3)CC2)cc1 | 0.08 | 1.46 | -1.31
Cc1cccc2nc(-c3cccc(-c4cccc(NC(=O)Cc5c[nH]cn5)c4)c3)[nH]c12 | 1.54 | 2.27 | 2.94
CN1CCC(c2csc3ccc(NC(=O)Nc4ccc(-c5ccncc5)c5ccccc45)cc23)CC1 | -0.99 | 0.65 | 2.4
Cn1nccc1C(=O)NCCNCc1cccc(-c2cccc(-c3nc4cc(C(F)(F)F)ccc4[nH]3)c2)c1 | 2.84 | 1.83 | 0.31

SMILES | inhibition [1] [%] | inhibition [2] [%] | inhibition [3] [%]
O=S(=O)(ON=C1CCc2ccccc21)c1ccc(Cl)cc1 | 1.95 | -0.07 | 3.35
CN1CCN(Cc2cc3cc(NC(=O)/C=C/c4cccc(Cl)c4)ccc3s2)CC1 | 0.65 | 0.04 | -0.14
CCC(C)Oc1ccc2nc(N)nc(N)c2c1Cl (centres undefined) | 41.2 | 55.9 | 30
Cc1cccc2nc(-c3ccc(-c4ccc(NC(=O)C(=O)c5cccn5C)cc4)cc3)[nH]c12 | 5.06 | 1.84 | 0.5
Nc1ncnc2cc(-c3cccc(NC(=O)Nc4ccccc4)c3)sc12 | 3.48 | 2.18 | -1.3
COc1ccc(CN(C)CCCOc2ccc(NC(=O)c3cccc4c(=O)c5cccc(C)c5[nH]c34)cc2)cc1OC | 4.56 | 4.25 | 3.39
c1ccc2c(NCCCCCCNc3ccnc4ccccc34)ccnc2c1 | -2.25 | -0.51 | -2.32
COc1ccc(NC(=O)NC2CCN(CCCCCNC(=O)/C=C/c3ccc(Cl)c(Cl)c3)C2)c(OC)c1 (centres undefined) | -1.78 | -1.48 | 2.83
O=S(=O)(c1ccccc1)n1ccc2cc(Nc3ncnc4cc(C#C[C@H]5CCCN5)sc34)ccc21 | 2.91 | 2.14 | -0.2
O=C(Cn1c(CCc2cccc(F)c2F)nc(=O)c2cccnc21)N(Cc1ccc(-c2ccc(C(F)(F)F)cc2)cc1)C1CCN(C2CCOCC2)CC1 | 2.69 | 1.35 | 1.43
NS(=O)(=O)c1ccccc1Nc1nc(Nc2ccc(N3CCOCC3)cc2)nc2c1CCC2 | 11.1 | 4.49 | 3.91
CC1CCCCN1CCCNc1nc(NCc2ccccc2)c2ccccc2n1 (centres undefined) | 23.1 | 31.8 | 10.2
O=C(CCN1C(=O)c2ccccc2C1=O)N1CCN(CC=Cc2ccccc2)CC1 | -1.54 | -1.32 | -1.76
Cc1ccc(Nc2nc(N/N=C/c3cccc([N+](=O)[O-])c3)nc(Nc3ccccc3)n2)c(C)c1 | 2.34 | 1.33 | -0.87
Cc1ccc(C(NC(=O)c2ccccc2)c2ccc3cccnc3c2O)cc1 (centres undefined) | 4.29 | 6.5 | -0.04
COc1ccc(Cl)cc1N1CCN(CCCNC(=O)c2ccc(-c3nc4cc(Cl)c(F)cc4[nH]3)s2)CC1 | 6.45 | 5.41 | 2.06
